# Nrf2 activator – Nrf2 pathway activation. Potency, µM (titrated, usually from 46.1 µM), for inactives: top-dose activation, actives largely listed as activators. AID 624171. 410,000 compounds, 0.31% hits. AREc32 ARE-luciferase reporter (MCF7-derived line), luminescence, 24 h; note: % of control where 0% means no effect; nearly all actives have a fitted effect of over 65% in size
#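 AREc32 cells carrying an ARE-driven firefly luciferase reporter were seeded at 1000 cells/well in OPTI-MEM with 5% FBS, then exposed to compound for 24 hr at 37 deg C. Luminescence was read with Steady-Glo after 30 min at RT.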
# ATXN2 expr inh – reduces ATXN2 reporter expression in HEK-293 cells | Potency, µM (titrated, usually from 57 µM), inactives show at the top dose activity change, negative = inhibition, actives largely listed as inhibitors | AID 1745845 | HEK-293 ATXN2-luciferase reporter, luminescence, 24 h | 360,000 compounds, 0.72% hits; note: % is set by controls: 0 for no effect and ±100 for the full control effect; nearly all actives have a fitted effect of over 55% in size
#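 ATXN2-luciferase reporter cells (luciferase flanked by upstream and downstream ATXN2 gene portions) were treated 24 h at 37 °C with compounds at up to 57 uM. SteadyGlo luminescence gave expression; GF-AFC fluorescence gave viability.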
# Nrf2 block – inhibitors of Nrf2 signaling; A549 ARE-Fluc reporter, luciferase luminescence, 18-24 h; AID 504444; Potency, µM (top dose mostly 46 µM), for the others: at the highest dose activity change, negative = inhibition, usual class: inhibitors; 360,000 compounds, 2.1% hits; note: % is set by controls: 0 for no effect and ±100 for the full control effect; nearly all actives have a fitted effect of over 60% in size
#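 Reporter: ARE-Fluc in A549. Exposure: 18-24 h, 37 °C, 5% CO2, 5% FBS OPTI-MEM. Readouts: fluorescent cytotoxicity (CellTiter-Fluor), then luminescent Nrf2 signal after BugLite.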
# A549 tox – counter-screen for Nrf2 inhibitors: cytotoxicity in A549 cells; Potency, µM (highest dose often 46 µM), for inactives: at the top dose activity change, negative = cytotoxicity, most hits filed as inhibitors; 390,000 compounds, 0.16% hits; A549 ARE-Fluc cells, CellTiter-Fluor viability, 18-24 h; note: % is set by controls: 0 for no effect and ±100 for the full control effect
#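 A549 ARE-Fluc cells in 5% FBS OPTI-MEM, 5000 cells/well, rested 2 h then exposed to compounds in concentration-response for 18-24 h at 37 °C. Viability by CellTiter-Fluor fluorescence (Ex 405/Em 525) after 30 min; luciferase luminescence (BugLite, 15 min, RT) read afterwards.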
# ATXN viability – reduces viability in counter-screen for ATXN expression inhibitors; S2 cells (HEK-293 line with an ATXN2-luciferase reporter) viability, CellTiter-Fluor protease fluorescence, 24 h; Potency, µM (highest dose often 56.7 µM), most hits filed as cytotoxic; 400,000 compounds, 0.49% hits; AID 651635; note: nearly all actives have a fitted effect of over 40% in size
# Starred values were filed as active, the others as inactive; i = inactive; ? = inconclusive; . = no result shown; ! = not confirmed by another sample; [ ] = another dose, or the depositor's remark. Only some compounds are listed: those with a hit (about 2.9% of all), similar ones and a draw of the others. Calls come from the whole dose curve; as a rule, active = well fitted curve in the direction sought with a large enough effect; inconclusive = small, poorly fitted or top-dose-only effect, or another doubt; inactive = no such curve, though single readings can be large; an effect the other way counts as inactive or inconclusive. Potency is the fitted concentration of half-maximal effect.
SMILES,Nrf2 activator,ATXN2 expr inh,Nrf2 block,A549 tox,ATXN viability
COc1cccc(-c2csc3ncnc(Sc4nnnn4C)c23)c1,?,?,26µM*!,?,?
CC(C)(C)C1CCc2c(sc(NC(=O)CCC(=O)O)c2C(=O)Nc2ccccc2C(F)(F)F)C1 (configuration not stated),1%,.,18µM*,?,.
CCc1nc(SCC(=O)N2CCCc3ccccc32)c2oc3ccccc3c2n1,-1%,.,16µM*,?,.
Cn1c2cc(C#N)sc2c2cnn(Cc3ccccc3F)c(=O)c21,.,.,13%,-4%,.
CCOc1ccc(C(=O)N/N=C(\c2ccccc2)c2ccccn2)cc1,8%,7.9µM*,21µM*,?,?
Cc1nc(-c2ccccc2)sc1-c1ccc(SCC(=O)NCc2ccccc2Cl)nn1,9%,.,?,-6%,.
Cc1nn(C)c(C)c1Nc1ccc(N2C(=O)C3C4C=CC(C4)C3C2=O)cc1[N+](=O)[O-] (configuration not stated),0%,-13%,-3%,1%,i
C=C(C(=O)c1ccccc1)C(C)C(=C)C(=O)c1ccccc1,?,28µM*,?,?,25µM*
O=C(N/N=C(\c1ccccc1)c1ccccn1)c1cccc([N+](=O)[O-])c1,0%,.,9.2µM*,-14%,?
NS(=O)(=O)c1ccc(NC(=O)c2c(F)cccc2Cl)cc1,-1%,-32%,-6%,1%,i
O=C(N/N=C/c1ccc(O)cc1O)c1ccncc1,-1%,22µM*,12µM*,-17%,i
CCCn1c(CN2CCN(c3cccc(Cl)c3)CC2)nc2c1c(=O)n(C)c(=O)n2C,0%,-30%,18µM*,-26%,i
O=C(CNc1cccc(S(=O)(=O)N2CCCC2)c1)Nc1ccc(C(F)(F)F)cc1,0%,-26%,23µM*,-12%,i
Cc1cccc(-c2noc(CCCC(=O)Nc3cccnc3)n2)c1,-1%,-26%,?,-4%,?
COCc1c(C(=O)OCC(=O)c2c(N)n(CC(C)C)c(=O)n(C)c2=O)oc2ccccc12,-1%,-20%,21µM*,-4%,?
CSc1ncc(Cl)c(C(=O)Nc2ccc(NC(C)=O)cc2)n1,0%,8%,-3%,1%,i
CCOc1ccc(NC(=O)Cn2c(=O)n(CCCCCC(=O)NCc3ccccc3)c(=O)c3sccc32)cc1,0%,-1%,?,-11%,i
Cc1cc2c(s1)c1cnn(Cc3ccc(F)c(F)c3)c(=O)c1n2C,.,.,13%,-2%,.
COCC(=O)Nc1cc(C(=O)N2CCCCC2c2nccn2C)cc2nc(-c3ccccc3)n(C)c12 (configuration not stated),.,.,.,.,i
Cc1csc2c(N3CCN(C(=O)c4ccc(C(C)(C)C)cc4)CC3)ncnc12,7%,.,-23%,-2%,i
CCOC(=O)c1cnc2ccc(OCC)cc2c1Nc1cc(Cl)c(OC)cc1OC,-1%,-2%,-8%,0%,?
COc1ccc(-c2nc3cccc(OC)c3c(=O)n2Cc2ccccc2)cc1COc1ccc(NC(C)=O)cc1,.,.,-15%,-13%,.
CCCCNC(=O)N1CCN(c2ccnc3cc(Cl)ccc23)CC1,0%,-26%,10µM*,-4%,i
CCn1c2ccccc2c2c3ncc4cccn4c3ccc21,13µM*,0%,?,13%,i
COCCNc1nc(Nc2ccc(C)cc2C)c2sccc2n1,1%,-21%,.,.,?
SMILES,Nrf2 activator,ATXN2 expr inh,Nrf2 block,A549 tox,ATXN viability
Cn1c(NCC2CCCCC2)nc2cc(-c3ccsc3)sc2c1=O,2µM*,-4%,.,.,i
CC1CCCCN1S(=O)(=O)c1ccc(C(=O)Nc2nnc(-c3ccncc3)o2)cc1 (configuration not stated),0%,?,?,-6%,i
CCn1c(N2CCN(S(=O)(=O)c3ccc(OC)cc3)CC2)nc2ccccc21,0%[9.22 µM],-31%,21µM*,-17%,i
CCOC(=O)N1CCC(n2c(SCC(=O)Nc3ccccc3OC)nc3ccccc3c2=O)CC1,0%,-28%,15µM*,.,i
O=C(CNC(=O)c1ccccc1)N/N=C/c1cc(Br)ccc1O,0%,28µM*,-1%,0%,i
CCOC(=O)CNC(=S)N(Cc1cccs1)C1CCCCC1,0%,0%,1%,0%,i
Cc1ccc(C)c(/C=C/C(=O)c2ccccc(=O)c2O)c1,?,18µM*,23µM*,?,?
O=c1[nH]c2ccccc2nc1NCc1ccccc1,6%,24%,2%,0%,i
Clc1ccccc1-c1nnc(SCc2nc(-c3ccccc3)no2)n1-c1ccccc1,-1%,?,15µM*,-29%,?
Cc1ccc(/C=C/C(=O)c2ccccc(=O)c2O)c(C)c1,28%,?,21µM*,?,?
NS(=O)(=O)c1ccc(NC(=O)COC(=O)C23CC4CC(CC(C4)C2)C3)cc1,0%,-7%,10%,0%,i
CCCc1c(C(=O)N/N=C/c2cccs2)nnn1-c1nonc1N,8.9µM*,-4%,15%,0%,i
C[C@@H](Oc1cc(-n2cnc3ccc(CN4CCN(C)CC4)cc32)sc1C(N)=O)c1ccccc1C(F)(F)F,.,31µM*,.,.,.
COc1ccc2cc(CN(CCO)C(=O)c3ccccc3F)c(=O)[nH]c2c1,0%,0%,6%,0%,i
CC(CCc1ccccc1)NC(=O)CNC(=S)N(Cc1cccs1)C1CCCC1 (configuration not stated),4%,3%,15µM*,?,i
CCOC(=O)c1c(NC(=O)/C=C/C(=O)O)sc(C)c1-c1ccc(C)c(C)c1,?,.,-15%,0%,i
Cc1cccc(N2CCN(C(=O)CCN3C(=S)NC(C)(C)CC3C)CC2)c1C (configuration not stated),0%,-32%,-24%,-6%,?
Nc1ccc(N2CCN(CCCCN3C(=O)C4CCCN4C3=O)CC2)cc1 (configuration not stated),-1%,-16%,-13%,-15%,18µM*
Cc1cc(C(=O)CCl)c(C)n1Cc1ccco1,?,?,?,-17%,25µM*

# Screening data (PubChem BioAssay)
